# Measured values: PubChem BioAssay (NCATS)
# Results filed as inconclusive are left out. Calls of active or inactive are those of the source. Calls come from the whole dose curve; as a rule, active = well fitted inhibition curve with a large enough effect; inconclusive = small, poorly fitted or top-dose-only effect; inactive = flat fitted curve, though single readings scatter. Where a SMILES comes first, the peptide text is derived from it. [ ]: non-standard residue; d: D form. pGlu = O=C1CC[C@@H](C(=O)O)N1
# System: Zika virus NS2B-NS3 protease
# Test: Primary screen GU AMC qHTS for Zika virus inhibitors (AID 1347154);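 note: 0% = no-inhibitor control and -100% = no-enzyme control; nearly all actives have a fitted effect of over 70% in size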
# Details: Zika NS2B-NS3 unlinked protease, AMC fluorogenic substrate; series mostly up to 54.1 µM; activity change, negative = inhibition: at the top concentration
# Procedure, shortened: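 Unlinked Zika NS2B hydrophilic domain–NS3 protease complex at 25 nM in 10 mM Tris-HCl pH 8.0, 0.01% Tween 20, with an AMC peptide substrate. Fluorescence change (340/450 nm) over 15 min at room temperature, normalized to controls, fitted to 4-parameter Hill.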
row,SMILES,"activity change, negative = inhibition"
1,CCNC(=O)[C@@H]1CCCN1C(=O)[C@H](CCCN=C(N)N)NC(=O)[C@H](CC(C)C)NC(=O)CNC(=O)[C@H](Cc1ccc(O)cc1)NC(=O)[C@H](CO)NC(=O)[C@H](Cc1c[nH]c2ccccc12)NC(=O)[C@H](Cc1cnc[nH]1)NC(=O)[C@@H]1CCC(=O)N1 ([pGlu]HWSYGLRP-NHEt),1.39% (inactive)
2,C/C(=N\O)[C@@H](C)NCC(C)(C)CN[C@H](C)/C(C)=N/O,-2.07% (inactive)
3,COc1ccc(-n2nc(CCC(=O)N(C)O)cc2-c2ccc(Cl)cc2)cc1,-1.87% (inactive)
4,CCOC(=O)NNc1nncc2ccccc12,-5.15% (inactive)
5,O=C(C1CCCCC1)N1CC(=O)N2CCCc3ccccc3C2C1 (stereo not drawn),-4.66% (inactive)
6,CCCCCCCC(=O)[O-].CCCCCCCC(=O)[O-].[Zn+2],-10.5% (inactive)
7,Nc1ncnc2nc[nH]c12,-3.53% (inactive)
8,COc1cc(C(=O)NC2CCCNC2)cc(OC)c1OC (stereo not drawn),-0.695% (inactive)
9,Nc1ccc(C(=O)N2CC3CC(CN(Cc4ccccc4)C3)C2)cc1,2.08% (inactive)
10,CCCCCCCCCCCC[N+](C)(C)Cc1ccccc1,-9.06% (inactive)
11,O=P(O)(O)OCC(O)CO (stereo not drawn),-2.05% (inactive)
12,CN(C)CCOC1=Cc2ccccc2Sc2ccc(Cl)cc21,-5.08% (inactive)
13,O=C1CC2(CCCC2)CC(=O)N1,3.43% (inactive)
14,CCCCCCCCCCCCCCCC[n+]1ccccc1,-15.7% (inactive)
15,Cc1ccccc1N1CCN(CCc2nnc3n2CCCC3)CC1,-1.11% (inactive)
16,CCCCCOc1ccc(C2SC(=O)NC2=O)cc1OCC (stereo not drawn),-8.6% (inactive)
17,O=C1CCCc2c(O)cccc21,3.23% (inactive)
18,CCC(C(=O)OCCN1CCOC(c2ccccc2)C1C)c1ccccc1 (stereo not drawn),-7.61% (inactive)
19,CNC[C@H](O)[C@@H](O)[C@H](O)[C@H](O)CO,-3.82% (inactive)

row,SMILES,"activity change, negative = inhibition"
1,CCOC(=O)CN1CCCC1=O,-3.73% (inactive)
2,CC(=O)Nc1c(I)c(NC(C)=O)c(I)c(C(=O)O)c1I,3.7% (inactive)
3,CC(C)C[C@H](NC(=O)CNC(=O)[C@H](Cc1ccc(O)cc1)NC(=O)[C@H](CO)NC(=O)[C@H](Cc1c[nH]c2ccccc12)NC(=O)[C@H](Cc1cnc[nH]1)NC(=O)[C@@H]1CCC(=O)N1)C(=O)N[C@@H](CCCN=C(N)N)C(=O)N1CCC[C@H]1C(=O)NCC(N)=O (stereo in doubt),-2.21% (inactive)
4,CC(CC1c2ccccc2CCc2ccccc21)CN(C)C (stereo not drawn),-6.48% (inactive)
5,Cc1ccc(C(C)OC(=O)C2(C)CCC(C(=O)O)C2(C)C)cc1 (stereo not drawn),-1.7% (inactive)
6,Cc1ccc2ccc(Cl)cc2n1,2.77% (inactive)
7,CCCCCC1Nc2cc(C(F)(F)F)c(S(N)(=O)=O)cc2S(=O)(=O)N1 (stereo not drawn),-11.6% (inactive)
8,CCCc1c2oc(C(=O)O)cc(=O)c2cc2c(=O)cc(C(=O)O)n(CC)c12,-2.04% (inactive)
9,OC1(c2ccc(Cl)cc2)CCNCC1,-4.75% (inactive)
10,Cn1cc(S(C)=O)c(=O)c2ccc(F)cc21 (stereo not drawn),-7.17% (inactive)
11,CO/N=C(\C(=O)O)c1csc(NC(=O)CCl)n1,5.28% (inactive)
12,NC(=O)COCCN1CCN(C(c2ccccc2)c2ccc(Cl)cc2)CC1 (stereo not drawn),-0.415% (inactive)
13,CC(=O)CC/C=C(\C)CC/C=C(\C)CC/C=C(\C)CCC=C(C)C,-1.93% (inactive)
14,Cc1cc(=O)oc2cc(O[C@@H]3SC[C@@H](O)[C@H](O)[C@H]3O)ccc12,-13.8% (inactive)
15,O=C(O)[C@H](O)[C@@H](O)[C@H](O[C@@H]1O[C@H](CO)[C@H](O)[C@H](O)[C@H]1O)[C@H](O)CO,-2.59% (inactive)
16,CC[N+](CC)(CC)CCOC(=O)C(C1CCCC1)C1CCCC1,-1.55% (inactive)
17,Cc1oc(=O)oc1COC(=O)[C@@H]1N2C(=O)[C@@H](NC(=O)[C@H](N)c3ccccc3)[C@H]2SC1(C)C,-5.76% (inactive)
18,CO[C@@H]1[C@@H](O[C@@H]2O[C@H](C)[C@@H](O[C@H]3C[C@@](C)(O)[C@@H](O)[C@H](C)O3)[C@H](N(C)C)[C@H]2O)[C@@H](CC=O)C[C@@H](C)[C@@H](O[C@@H]2CC[C@H](N(C)C)[C@@H](C)O2)/C=C/C=C/C[C@@H](C)OC(=O)C[C@H]1OC(C)=O,1.22% (inactive)
19,C[C@H]1NCc2cc(-c3ccc4c(=O)c(C(=O)O)cn(C5CC5)c4c3OC(F)F)ccc21,-4.99% [at 25.8 µM] (inactive)
